Pf growth 96h: P. falciparum growth inhibition at 96 hours | P. falciparum luciferase reporter growth, 96 h | 320,000 compounds, 6.9% hits | AID 504834 | Potency, µM (series often up to 28.7 µM), actives largely listed as inhibitors
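Infected RBCs, 2% Hct / 0.05% parasitemia final; luciferase-reporter P. falciparum; cpd 96 h, 37 C, 5% CO2; luciferase detection reagent; luminescence.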
CHX counter: counter-screen hit for Shiga toxin inhibitors, cycloheximide; cell reporter, cycloheximide protein synthesis inhibition counterscreen; max response, %; 300,000 compounds, 12% hits; in the data active means max response mostly above about 13%, no sharp cut-off; inactive means mostly below about 14%; further: read at 38.3 µM for the half of the compounds with a filed dose
SARS PLpro yeast: SARS-CoV PLP inhibition in yeast | S. cerevisiae expressing SARS-CoV PLpro, growth rescue | Potency, µM (doses to about 32.9 µM), actives largely listed as activators | 330,000 compounds, 0.19% hits | AID 485353; calls by dose curve; further: nearly all actives have a fitted effect of over 55% in size
Shiga inhibitor: Shiga toxin inhibition | 290,000 compounds, 9.2% hits | Vero cells, Shiga toxin protein synthesis inhibition reporter | inhibition, % at 38.7 µM; in the data active means inhibition mostly above about 28%, no sharp cut-off; inactive means mostly below about 43%
NS1 function inh: blocks influenza NS1 protein function; Potency, µM (titrated, usually from 46.1 µM); 270,000 compounds, 0.4% hits; AID 2326; calls by dose curve; further: actives are rising curves; nearly all actives have a fitted effect of over 50% in size
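Read-out: OD600 growth recovery of NS1-expressing budding yeast. Cells grown overnight at 30C in -URA glucose medium, washed, resuspended and diluted 1:100 in 2% galactose assay medium, pH 6.0. Same strain lacking NS1 served as positive control.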
Pf growth 48h: P. falciparum growth inhibition at 48 hours (one generation) | P. falciparum luciferase growth in erythrocytes, 48 h | Potency, µM (top dose mostly 28.7 µM), usual class: inhibitors | 310,000 compounds, 5.9% hits | AID 504832
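In quantitative HTS format, infected erythrocytes bearing luciferase-reporter parasites were treated for a single generation at 37 C. Luminescence after adding detection reagent served as the growth measure.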
Of the large screens only hits and unclear results are named; the others gave an inactive call. A selection: hits, their analogues and other compounds. The true share with any hit is near 21%. Unless noted, the call rests on the fitted dose curve; in most records, active means well fitted inhibition curve with a large enough effect; inconclusive means small, poorly fitted or top-dose-only effect, or another doubt; inactive means no such curve, though single readings can be large or run the other way.

O=C(c1ccc(NS(=O)(=O)c2ccccc2)cc1)N1CCOCC1	none
NC(=S)N/N=C/c1ccc(C23CC4CC(CC(C4)C2)C3)cc1	Pf growth 96h inconclusive, CHX counter 22, SARS PLpro yeast inconclusive, Shiga inhibitor 79, Pf growth 48h 2.6µM
CN(C)C(=O)c1ccc(-n2cnc3ccccc3c2=O)cc1	Pf growth 96h 11.7µM (no result: NS1 function inh)
CC(=O)c1cccc(NC(=O)CCc2nnc3ccc(N4CCOCC4)nn23)c1	Pf growth 96h 10.4µM
Cc1cccc(CC(C)NC(=O)c2oc3c(F)cccc3c2C)n1 (configuration not stated)	Pf growth 96h inconclusive, CHX counter 15.3, Shiga inhibitor 29.0
COC(=O)c1ccccc1NC(=O)Nc1cc(C(C)(C)C)on1	CHX counter 40
Cc1ccc(-c2nnc(SCC(=O)CC(=O)Nc3ccccc3)n2C)cc1	Pf growth 96h inconclusive, SARS PLpro yeast inconclusive, NS1 function inh inconclusive, Pf growth 48h inconclusive
COc1ccccc1CC(=O)Nc1ccc(S(=O)(=O)N(C)C2CCN(C)CC2)cc1	Pf growth 48h inconclusive (no result: CHX counter, Shiga inhibitor, NS1 function inh)
Cc1cnc(NC(=O)c2cncc(Br)c2)s1	CHX counter 29.8, Shiga inhibitor 53.2 (no result: NS1 function inh)
CCC(COC)Oc1cc(NCc2ccccc2)c2ncn(C(C)C)c2c1 (configuration not stated)	Pf growth 96h inconclusive, Pf growth 48h 4.1µM (no result: CHX counter, Shiga inhibitor, NS1 function inh)
Cc1nc(-c2cc(-c3nc(-c4ccc(C(C)(C)C)cc4)no3)no2)cs1	none
CCC(=O)n1nc(-c2cccnc2)nc1NCc1cccs1	none (no result: NS1 function inh)
Cc1ccc(S(=O)(=O)N2CCN(C(=O)/C=C/c3ccccc3)CC2)cc1C	Pf growth 96h 13µM, Pf growth 48h 4.1µM (no result: CHX counter, Shiga inhibitor, NS1 function inh)
Cc1cc(Cl)ccc1OCCCC(=O)NCC1CCCO1 (configuration not stated)	none
CCc1ccc(N2CC(C)Cn3c2nc2c3c(=O)[nH]c(=O)n2C)cc1 (configuration not stated)	Pf growth 96h 2.94µM, Pf growth 48h 7.38µM
CC1CCCCN1C(=O)CSc1nnc2c(n1)[nH]c1ccccc12 (configuration not stated)	Pf growth 96h 11.7µM, Pf growth 48h 1.65µM
O=C(Nc1ccc(NS(=O)(=O)c2ccccc2)cc1)c1ccccc1	none
Cc1cc(C(=O)Nc2ccc3c(c2)CCC3)c2ccccc2n1	Pf growth 48h inconclusive (no result: NS1 function inh)
O=c1c2ccccc2ncn1-c1ccc2c(c1)OCCO2	CHX counter 31.6, Shiga inhibitor 64.7
Cc1cc(C(=O)COC(=O)c2n[nH]c3ccccc23)c(C)n1C	CHX counter 46.7, Shiga inhibitor 62.5
O=C(O)Cc1c[nH]c2ccc(F)cc12	none (no result: Pf growth 96h, CHX counter, SARS PLpro yeast, Shiga inhibitor, Pf growth 48h)
CCOCCCn1c(=N)c(C(=O)NCCN2CCOCC2)cc2c(=O)n3cccc(C)c3nc21	Pf growth 96h 1.47µM
Cc1ccc(C2CC(c3cccs3)=NN2C(=O)CSC2=NCCS2)cc1 (configuration not stated)	Pf growth 96h 11.7µM, Pf growth 48h 10.4µM
O=C(COc1ccc(Cl)cc1)NNC(=O)c1ccc2c(=O)n3c(nc2c1)CCC3	none (no result: CHX counter, Shiga inhibitor, NS1 function inh)
COC(C(=O)NC1CCCCCCC1)c1ccccc1 (configuration not stated)	Pf growth 96h 3.3µM
Cc1c(C(=O)NCc2ccco2)sc2nc(-c3ccccc3)cn12	Pf growth 96h inconclusive, CHX counter 54, Shiga inhibitor 66, Pf growth 48h inconclusive
CC(=O)OC(C(=O)NC1CCCCC1)c1ccccc1F (configuration not stated)	Pf growth 96h 9.3µM
Cc1cccn2c(=O)c3cc(C(=O)NCCN4CCOCC4)c(=N)n(Cc4ccc(F)cc4)c3nc12	Pf growth 96h 3.7µM, Pf growth 48h inconclusive
Cc1cc(CN2CCCC(N3CCc4ccccc4C3)C2)cc(C)c1O (configuration not stated)	Pf growth 96h 10µM, Pf growth 48h inconclusive
CCOc1ccc(N(CC(=O)NCCc2ccccc2)C(=O)CCC(=O)Nc2cc(C)ccn2)cc1	Pf growth 48h 4.7µM
CC(C)(C)OC(=O)C[C@@H]1C/C=C\C[C@@H](CC(=O)NCCO)C(=O)NC[C@@H](c2ccccc2)OC1=O	none (no result: Pf growth 96h, CHX counter, Shiga inhibitor, NS1 function inh, Pf growth 48h)
CC(=O)OC[C@H]1O[C@H](CCO/N=C(\C)CCN2CCCc3nc(C)c(C)cc32)C=C[C@@H]1OC(C)=O	Pf growth 96h inconclusive, Pf growth 48h inconclusive
Cc1ccc(S(=O)(=O)N2CCOCC2)cc1NC(=O)CNC1CCCC1	none
COc1cc(C(=O)NCc2nnc(SCC(=O)NCc3ccco3)o2)cc(OC)c1OC	none
COCCNC(=O)C(c1ccc(O)cc1)N(Cc1ccco1)C(=O)CCC(=O)Nc1ccccn1 (configuration not stated)	none
COc1ccc(NC(=O)c2ccc(NC(=O)COC(=O)CC(NC(=O)c3ccccc3Cl)c3ccccc3)cc2)cc1 (configuration not stated)	CHX counter 22
CN(Cc1ccccc1)c1nc2c(c(=O)n(C)c(=O)n2C)n1CCSc1ncccn1	Pf growth 96h inconclusive, Pf growth 48h 10.4µM
CN(C(=O)COc1cc(=O)n(C)c2ccccc12)c1ccc(Cl)cc1	Pf growth 96h inconclusive (no result: Pf growth 48h)
Cc1coc(C)c1C(=O)Nc1ccc2ccccc2c1	CHX counter 63.8, Shiga inhibitor 90.1
COc1ccc(C(=O)Nc2ccc3nc(C)sc3c2)cc1OC	CHX counter 31.0 (no result: NS1 function inh)
CCCc1ccc(Oc2cc(Cl)nc(N)n2)cc1	Pf growth 96h inconclusive, CHX counter 16
CNc1nnc(CSc2nc3ccccc3s2)s1	CHX counter 22, Shiga inhibitor 84
COC(=O)C1=C(c2cccc(C#N)c2)C[C@@H]2CC[C@H]1N2C(=O)N1CCc2cc(OC)c(OC)cc2C1	Pf growth 96h inconclusive, Pf growth 48h inconclusive (no result: CHX counter, Shiga inhibitor, NS1 function inh)
CCN(CC(=O)Nc1ccccc1C(F)(F)F)C(=O)Cc1ccc2c(c1)CCC2	Pf growth 48h inconclusive (no result: CHX counter, Shiga inhibitor, NS1 function inh)
CC(C)(C)c1ccc(S(=O)(=O)N(CCCN2CCOCC2)Cc2cccs2)cc1	Pf growth 48h inconclusive
O=C(NCc1ccccn1)c1ccc(OC2CCN(Cc3ccc(F)cc3F)CC2)cc1	Pf growth 48h 12µM
Cc1ccc(NC(=O)NCc2ccccn2)c(C)c1	Pf growth 96h inconclusive
CCOc1ccc(S(=O)(=O)N2CCCCC2)cc1NC(=O)C1COc2ccccc2O1 (configuration not stated)	Pf growth 96h inconclusive, Pf growth 48h 6.6µM (no result: CHX counter, Shiga inhibitor, NS1 function inh)
O=C(CSc1nc2[nH]ncc2c(=O)n1-c1ccccc1)c1ccc2c(c1)OCCO2	Pf growth 48h inconclusive (no result: Pf growth 96h)
CCC(C)[C@H](NC(=O)C1CCN(C(=O)[C@H](Cc2ccccc2)NS(=O)(=O)c2ccc(C)cc2)CC1)C(=O)O (some centres not stated)	none
COc1ccc(Cl)cc1-c1nc(-c2ccncc2)no1	none
COC(=O)Cc1cc(=O)oc2cc(O)ccc12	none
Cc1oc2c(cc(NS(=O)(=O)c3ccc(C(C)C)cc3)c3ccccc32)c1C(=O)O	Pf growth 96h inconclusive
CCC(=O)N1N=C(c2cccs2)CC1c1ccc(OC)cc1 (configuration not stated)	Pf growth 96h inconclusive
COc1ccc(CCN2C(=O)CC(NNC(=O)c3ccccc3Br)C2=O)cc1OC (configuration not stated)	none
Cc1ccc(-n2c(SCC3CNC(=O)O3)nnc2-c2ccccc2)cc1C (configuration not stated)	Pf growth 96h inconclusive
CC1=CC(=O)c2ccccc2C1=O	Pf growth 96h 15µM, Pf growth 48h inconclusive
O=C(Nc1ccc(Nc2ccccc2)cc1)C(Cl)(Cl)Cl	Pf growth 96h inconclusive, CHX counter 27, Shiga inhibitor 49, Pf growth 48h inconclusive
CCOc1ccc(/C=N/NC(=O)c2ccccc2C)cc1CN1CC2CC(C1)c1cccc(=O)n1C2 (configuration not stated)	Pf growth 96h inconclusive, Pf growth 48h 3.7µM (no result: CHX counter, Shiga inhibitor, NS1 function inh)
O=C(Nc1nc(SCc2ccc(F)cc2)ns1)c1ccco1	Pf growth 96h inconclusive, CHX counter 16
CC1CN/C(=C\C(=O)c2ccccc2)C(=O)N1 (configuration not stated)	CHX counter 44
CCC(=O)Nc1ccc(NC(=O)c2ccco2)c(OC)c1	Pf growth 96h inconclusive, CHX counter 30, Shiga inhibitor 67
COCCNC(=O)CN(C(=O)CCC(=O)Nc1ccccn1)c1ccc(C)c(C)c1	Pf growth 96h 9.3µM (no result: Shiga inhibitor)
